Data as given in article PMC4552634, “A New Set of Chemical Starting Points with Plasmodium falciparum Transmission-Blocking Potential for Antimalarial Drug Discovery” (PLoS ONE, 2015).
The campaign covered roughly 13,000 compounds. About 3,200 (25%) showed an effect of 50% or more. Some of the results follow.

The compounds below were run on P. falciparum stage V gametocytes. Conditions: 48 h, 5 µM; inhibitor.
Set-up: BacTiter-Glo ATP luminescence viability of purified stage V gametocytes in 384-well plates, per cent inhibition versus DMSO

| SMILES | % Inhibition [%] |
| --- | --- |
| CC(C)(C)c1ccc(CN2CCC(CNC(=O)c3cc(-c4ccccc4C(F)(F)F)cs3)C2)cc1 (stereo not drawn) [TCMDC-134441] | 105.6 |
| O=C(N[C@H]1CCN(CCc2ccc(O[C@H]3CCNC3)cc2)C1)c1ccc(Cl)c(Cl)c1 [TCMDC-141066] | 34.25 |
| Cc1cc(Nc2nc(NCc3cccnc3)nc3ccccc23)n[nH]1 [TCMDC-135161] | 33.23 |
| CCOc1cc(C(=O)Nc2cccnc2)ccc1-c1nc2cc(Cl)c(Cl)cc2[nH]1 [TCMDC-140059] | 1.839 |
| CCOc1ccc(-c2n[nH]c(C(F)(F)F)c2-c2ccccc2OC)c(O)c1 [TCMDC-124564] | -16.08 |
| Cc1cc(C2CCCCN2C)ccc1-c1ccc(C(=O)N2CCc3cc4c(cc32)C2(CCN(C)CC2)CO4)cc1 (centres unmarked) [TCMDC-139081] | 76.58 |
| CC(C)(C)OC(=O)N(Cc1cc(-n2nnnc2C(F)(F)F)ccc1O)[C@H]1CCCN(C(=O)OC(C)(C)C)[C@H]1c1ccccc1 [TCMDC-132022] | -21.48 |
| O=S(=O)(Nc1cccc(CCN2CCC(N3CCCCC3)CC2)c1)c1ccc(Oc2ccccc2)nc1 [TCMDC-134073] | 14.52 |
| Nc1nccc2ccc(OC3CCCCC3)cc12 [TCMDC-136543] | 27.41 |
| Cc1cc(NCCC(=O)NCCOc2ccccc2)nc(NCCc2ccccc2)n1 [TCMDC-134771] | 71.03 |
| Cc1ccccc1Oc1ccc(Nc2ccnc(Nc3cccc(C(N)=O)c3)n2)cc1C(F)(F)F [TCMDC-138601] | 1.674 |
| OCc1ccc(-c2cncc(Nc3ccc(F)c(Cl)c3)c2)cc1 [TCMDC-136671] | -20.21 |
| COc1ccc(-c2cccc(NC(=O)c3cccs3)c2)cc1CN1CCCN(C)CC1 [TCMDC-132600] | 87.2 |
| COC(=O)c1cccc(C#CCCOCCCCCCNC[C@H](O)c2cc(Cl)c(N)c(Cl)c2)c1 [TCMDC-138515] | 25.12 |
| CCN1CCN(CCCNc2c3ccc(Cl)cc3nc3ccc(O)cc23)CC1 [TCMDC-137583] | 70.77 |
| CCOc1cc(C(=O)NCCN(CC)c2cccc(C)c2)ccc1-c1nc2ccc(Cl)cc2[nH]1 [TCMDC-140916] | -6.076 |
| CC(C)(C)OC(=O)c1c(NC(=O)/C=C/c2ccc(O)c(O)c2)sc2c1CCCC2 [TCMDC-131558] | -45.09 |
